Assay outcomes as filed in PubChem BioAssay.
Shown are actives, neighbours in structure and some others; about 12% of the full set was active somewhere.
PostGolgi yeast = growth inhibition of a yeast mutant, post-Golgi transport screen. post-Golgi transport phenotypic cell assay. AID 739. hit rate 0.9% among 98,000. inhibition, % at 10 µM;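 further: yeast cells grown in 1536-well plates; yeast grown about 18 h at 30C before absorbance read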
Cav32 inh = blocks human Cav3.2 T-type calcium channel | O95180 | Cav3.2-expressing cells, Fluo-4 calcium fluorescence FDSS; active compounds read low | AID 449739 | B-score at 10 µM | hit rate 4% among 100,000;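 active means single-dose well whose peak fluorescence ratio is a statistical outlier from its plate by either plate-standardised score or position-corrected B-score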
PostGolgi ctrl = yeast control strain growth, post-Golgi counter-screen; efflux-deficient yeast background strain, growth absorbance A615, 16 h; hit rate 5% among 98,000; AID 738; inhibition, % at 10 µM
D1 mod = allosteric modulators of human D1 dopamine receptor. P21728. HEK293 D1, CRE-luciferase, dopamine EC30 potentiation; actives deviate in either direction. B-score at 10 µM. hit rate 5.9% among 58,000. AID 641;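 active means luminescence count or its row- and column-corrected plate score outside the 99.7% band of the plate's sample wells, on either side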
PLAP activator = activates human placental alkaline phosphatase | P05187 | purified PLAP enzyme, luminescent substrate read-out; active compounds read high | activation fold at 20 µM | hit rate 1.2% among 96,000 | AID 696; in the data active means activation fold above about 2
hDAT+cocaine = modulates human dopamine transporter uptake under cocaine; Q01959; LLC-PK1 hDAT cells, [14C]-dopamine uptake with cocaine IC80; actives deviate in either direction; hit rate 1.3% among 110,000; B-score at 10 µM;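 active means Z score or B-score, a plate-position-corrected score, falls beyond the plate's 99.7% confidence bounds, in either direction; inactive means both scores lie inside the 99.7% bounds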;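 further: scored against the spread of the other compound wells on the same plate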
* hit, by the source's call; x = not tested or not shown. Unless noted, no stated cut-off is given here; in the data, active means inhibition above about 30%; inactive means the rest.

SMILES | PostGolgi yeast | Cav32 inh | PostGolgi ctrl | D1 mod | PLAP activator | hDAT+cocaine
CCCCNC(=O)CCC(=O)Nc1ccc2nc(N3CCOCC3)cc(C)c2c1 | 2.6 | 0.25 | 2.8 | -0.167 | 1.1 | 0.0188
CC(NC(=O)CCSc1nc(-c2ccc3c(c2)OCO3)cc(C(F)(F)F)n1)c1ccccc1 (stereo not drawn) | 4.7 | -5.24* | 4.3 | x | 1 | 0.801
Cc1ccc(NC(=O)Nc2ccc(F)cc2)nc1 | 0.8 | 0.0678 | 15.2 | 0.0774 | 1 | -1.4
O=C(CSCc1ccc(Cl)cc1)NCc1ccc2c(c1)OCO2 | 10.3 | -6.11* | 10.6 | x | 0.8 | -0.0119
CC(C)(C)OC(=O)COc1cc(OCC(=O)OC(C)(C)C)c2c(=O)cc(-c3ccccc3)oc2c1 | 0.0 | -3.96* | 8.2 | x | 1.2 | 0.0437
O=c1[nH]c(/C(=N\O)c2ccccc2)no1 | -7.3 | 0.0359 | -0.8 | 0.174 | 1 | 0.929
COc1ccc(NC(=O)CSc2nnc(-c3ccoc3C)n2CCc2ccccc2)cc1 | 0.4 | -2.73 | 6.7 | 0.184 | 1.6 | 4.22*
COc1ccc(-c2nnc3n2N=C(c2cccc(Br)c2)CS3)cc1OC | 0.0 | 0.768 | 8.2 | 1.25 | 0.9 | -0.551
CC1CCN(S(=O)(=O)c2ccc(NC(=O)CSc3nnnn3C)cc2)CC1 | -12.7 | -0.112 | -3.0 | 0.0126 | 1 | 0.142
N/C(=N\c1nc2c(c(=O)[nH]1)CCCC2)Nc1ccccc1Sc1ccccc1 | 0.7 | 0.375 | 12.1 | x | 2* | 1.94
COCCCNc1oc(COc2ccc(Cl)cc2Cl)nc1C#N | -4.3 | -5.59* | 13.4 | 0.458 | 1.5 | 2.15*
O=C(CC1Oc2ccccc2NC1=O)NCCc1ccccc1 (stereo not drawn) | -2.8 | 0.836 | 4.2 | -0.439 | 1 | -0.197
CC1(C)CC2CC(C)(CN2C(=O)COC(=O)c2ccc(Cl)cc2N)C1 (stereo not drawn) | -2.8 | -1.11 | 29.7 | -0.156 | 1.1 | 1.78
Nc1nnc(COc2cccc(C(F)(F)F)c2)s1 | -6.9 | 0.757 | 1.3 | x | 0.9 | 0.78
CCOC(=O)c1ccc(N2C(=O)c3n[nH]c(C)c3C2c2ccccn2)cc1 (stereo not drawn) | -3.7 | x | 13.4 | 0.00485 | 2.5* | 2.23
CC(C(=O)NCC1CCCO1)N(C(=O)c1snc(C(N)=O)c1N)c1ccccc1 (stereo not drawn) | 1.9 | -1.02 | 30.0* | -0.131 | 0.9 | 0.471
COc1ccc(NC(=O)CN2CCOCC2)cc1 | 12.3 | 0.483 | 3.0 | x | 1 | -0.288
CCSc1nc2c(sc3ccccc32)c(=O)n1C(C)C | -8.2 | -2.91 | 12.1 | x | 1.1 | -0.79
CC1CCN(Cc2c(C#N)c3ccccc3n2C)CC1 | -0.2 | -1.73 | 1.1 | -0.0855 | 0.9 | 0.492
CCC(Sc1nc2ccccc2[nH]1)C(=O)Nc1cc(C)on1 (stereo not drawn) | -1.6 | 0.644 | 6.0 | 0.388 | 2.1* | -0.0126
CCn1cc(C(=O)Nc2ccc(C(=O)N3CCCC3)cc2)c(=O)c2ccc(C)nc21 | x | x | x | -0.248 | 1.5 | x
O=C(CCn1c(=O)[nH]c2ccsc2c1=O)Nc1ccc(F)c(F)c1 | 3.8 | 0.34 | 4.8 | x | 0.9 | -0.86
COc1ccc(C)cc1NC(=O)CN1CCN(C/C=C/c2ccccc2)CC1 | 26.9 | -2.65 | 14.5 | x | 2.3* | 0.97
O=C(c1ccc(F)cc1)N1CCCCC(Sc2nnc3ccccn23)C1=O (stereo not drawn) | 2.8 | 1.88 | 2.5 | -0.242 | 1.1 | -0.523
O=C(CCSc1nc(-c2ccco2)cc(C(F)(F)F)n1)N1CCN(c2ccccn2)CC1 | 4.6 | -5.5* | 30.5* | -1.19 | 1.5 | 0.0389
SMILES | PostGolgi yeast | Cav32 inh | PostGolgi ctrl | D1 mod | PLAP activator | hDAT+cocaine
CC(C)CCn1c(Cl)nc2c1c(=O)n(C)c(=O)n2C | 1.4 | -1.75 | -5.4 | -0.0585 | 1.1 | -0.953
CCCOc1ccc(Br)cc1/C=N/O | 2.4 | -4.87* | 27.7 | x | 1 | 0.4
c1ccc2c(c1)C(=NCC1CCCO1)NC2=NCC1CCCO1 (stereo not drawn) | -2.4 | 0.12 | 0.3 | -0.826 | 1.1 | -0.831
OC(COc1c(F)cc(Br)cc1F)CN1CCN(c2ccc(F)cc2)CC1 (stereo not drawn) | 32.7* | x | 47.0* | -1.22 | 1.2 | x
O=C(Nc1ccccn1)c1ccc(NC(=O)c2ccco2)cc1 | 4.2 | 0.797 | 35.0* | -1.7 | 0.9 | 0.121
O=C(Nc1nnc(C2CCCC2)s1)C1CCN(S(=O)(=O)c2ccc(Cl)cc2)CC1 | -1.3 | -0.0826 | 4.2 | 1.15 | x | -0.0176
